Compounds with a hit are over-represented: about 13% of the library has one in this group of screens.
Pf growth 48h: inhibits P. falciparum growth in the first generation, 48 h; 310,000 tested, 5.9% active; Potency, µM (top dose mostly 28.7 µM), inactives show top-dose activity change, negative = inhibition, most hits filed as inhibitors; AID 504832; P. falciparum luciferase growth in erythrocytes, 48 h; note: potency is the fitted concentration of half-maximal effect
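Growth was read as firefly luciferase luminescence after a 48 h, 37 C, 5% CO2 exposure of compounds to reporter-bearing P. falciparum cultures (0.1% parasitemia, 2% hematocrit final) in Albumax-supplemented RPMI 1640.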
HCV inhibitor: blocks hepatitis C virus. Huh7.5.1 HCVcc-Cre infection, luciferase reporter, 44 h. 340,000 tested, 3.4% active. Potency, µM (highest dose often 41.8 µM), inactives show at the highest dose activity change, negative = inhibition, actives largely listed as inhibitors. AID 651820; note: potency is the fitted concentration of half-maximal effect
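Whole-lifecycle infectious HCVcc-Cre system; cells 1,000/well, compound then virus (~0.5 moi) added 4 h after plating, 44 h culture. Luciferase read 15 sec following 15 min substrate incubation, room temp.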
Pf growth 96h: P. falciparum growth inhibition at 96 hour, primary screen for plastid delayed-death inhibitors. P. falciparum luciferase reporter growth, 96 h. Potency, µM (highest dose often 28.7 µM), for the others: at the top dose activity change, negative = inhibition, usual class: inhibitors. 320,000 tested, 6.9% active; note: potency is the fitted concentration of half-maximal effect
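Two-generation exposure (96 h) targets delayed-death phenotype. Reporter parasites carrying integrated firefly luciferase, in red cells at 2% hematocrit and 0.05% parasitemia final, kept at 37 C, 5% CO2; luminescence loss indicates inhibition.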
HCMV antiviral: inhibitors of human cytomegalovirus. HFF cells, HCMV-luciferase reporter, 72 h; hits give low values. activity change, negative = inhibition, % at 57.5 µM. 410,000 tested, 4.5% active; in the data active = activity change below about -60%; inconclusive = no clear call, values can overlap the other calls; inactive = above about -39%
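Two compound doses tested in HFFs infected with HCMV-luciferase, MOI 1 PFU/cell, 72 h at 37C. Lysate luminescence read with OneGlo; data normalized against buffer-only and 10uM Salinomycin inhibitor controls.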
* marks the source's active call; other numbers are inactive results; ? = inconclusive; · = no result shown. Unless noted, calls come from the whole dose curve; as a rule, active = well fitted inhibition curve with a large enough effect; inconclusive = small, poorly fitted or top-dose-only effect, or another doubt; inactive = no such curve, though single readings can be large or run the other way. % is set by controls: 0 for no effect and ±100 for the full control effect.

SMILES	Pf growth 48h	HCV inhibitor	Pf growth 96h	HCMV antiviral
O=C(NN=Cc1ccc(N(CCCl)CCCl)cc1)C(=O)c1c[nH]c2ccccc12	·	?	·	-20.6
CCOC(=O)N1CCN(C(=O)CSc2nnc(-c3cccc(OC)c3)o2)CC1	9.28µM*	-27.3%	·	23.5
COc1ccc(/C(C)=N/NC(=O)c2ccncc2)cc1	42.8%	10.3%	-23.1%	-10.1
CN(C(=O)CCn1c(=S)oc2ccccc21)c1ccc(F)cc1	-2.2%	7.6%	?	-88.7*
COc1ccc(CCNC(=O)C(C)n2nc(C)c3c(C)n(-c4ccc(C)cc4)nc3c2=O)c(OC)c1 (centres undefined)	13.1µM*	3.16µM*	3.29µM*	-98.0*
Cc1ccc(Cl)cc1N1CCN(C(=O)COc2cc(=O)n(C)c3ccccc23)CC1	·	·	·	-26.3
O=[N+]([O-])c1ccc(Cl)cc1CN1CCCCCC1	20.7%	-3.8%	?	52.8
CCC(C)c1ccc(NC(=O)C2CCN(c3ccc(C(F)(F)F)cn3)CC2)cc1 (centres undefined)	?	-13.0%	?	-60.4*
COc1ccccc1C1CC(=O)Nc2cc3c(cc21)OCCO3 (centres undefined)	-14.8%	?	43.5%	-85.0*
COc1ccc(Cc2nc3ccc(C(=O)NCCc4ccc(Cl)cc4)cc3o2)cc1	·	·	·	-0.6
CCOc1ccc(-n2c(=O)c3c(C)c(C)sc3n(CC(=O)c3ccccc3)c2=O)cc1	·	·	·	-24.5
Cc1nc2c(c(C)nn2-c2ccccc2)c(C)c1CCC(=O)Nc1ccc(F)cc1	·	·	·	-30.3
CN1CCN(Cc2nc3c(c(=O)[nH]c(=O)n3C)n2CCc2ccccc2)CC1	0.0%	-12.4%	?	23.6
Cc1ccc(-n2nc(CO)c(C(=O)NCCCc3ccccc3)n2)cc1	·	·	·	-18.5
COC(=O)C1=C(c2ccc(F)cc2OCc2ccccc2)C[C@@H]2CC[C@H]1N2C(=O)NC1CC1	?	10.5%	?	-32.8
O=C(c1ccc(F)cc1)N1CCN2C(=O)c3ccccc3C12c1ccc(Cl)cc1 (centres undefined)	13.1µM*	-4.3%	5.22µM*	-63.6*
CCOc1ccc(Sc2cc(C(=O)NCc3ccccc3Cl)c3ccccc3n2)cc1	·	·	·	5.9
CC(C)/C=C/CN1CCC(Oc2ccc(C(=O)N3CCCC3)cc2)CC1	-11.4%	·	-1.1%	-19.7
CC(C)Oc1ccc(S(=O)(=O)N2CCOCC2)cc1NC(=O)Cc1cccs1	13.1µM*	-15.4%	?	-16.4
CCc1c(C)sc2c1CCN(C(=O)Nc1cc(C)ccc1OC)C2c1ccc(F)cc1 (centres undefined)	·	·	·	-9.5
O=C(NC1CCCCC1)C1Cc2ccccc2CN1S(=O)(=O)c1ccc(F)cc1 (centres undefined)	?	-11.1%	13.1µM*	1.4
COc1ccc(Cc2c(C)nn(-c3nc(C)c(C(=O)Nc4cccc(C(C)=O)c4)s3)c2C)cc1	·	·	·	-28.2
O=C(NCc1ccccc1)C1Cc2c(-c3cccc(F)c3)ccnc2O1 (centres undefined)	·	·	·	-69.0*
O=S(=O)(c1ccccc1)N1CCN=C1SCc1cccc(Cl)c1	?	?	11.7µM*	?
CCn1c2ccccc2c2cc(NC(=O)C(C)OC(=O)c3ccc(NC(=O)CC#N)cc3)ccc21 (centres undefined)	11.7µM*	?	?	?
SMILES	Pf growth 48h	HCV inhibitor	Pf growth 96h	HCMV antiviral
O=C(Nc1ccccc1)C1CC2CCCC(C1)C2=O (centres undefined)	10.3%	18.5%	3.7µM*	-29.1
O=c1c2c3c(sc2n(CCN2CCOCC2)c(=O)n1Cc1ccco1)CCCCC3	?	10µM*	2.62µM*	-95.5*
C=CC1CN2CCC1CC2C(OC(=O)OCC)c1ccnc2ccc(OC)cc12 (centres undefined)	1.69µM*	·	0.757µM*	·
CCOC(=O)c1c(C)[nH]c(C(=O)C(C)OC(=O)c2ccc(NC(=O)CC#N)cc2)c1C (centres undefined)	8.28µM*	2.3%	10.4µM*	13.9
CCN(C(=O)COC(=O)c1cc(-c2cccs2)nc2ccccc12)C1CCS(=O)(=O)C1 (centres undefined)	-19.0%	11.2µM*	8.1%	3.4
C[C@]12CCC(=O)C[C@@H]1CC[C@@H]1[C@@H]2CC[C@]2(C)[C@@H](O)CC[C@@H]12	-2.1%	-10.4%	-19.8%	-61.2*
Cc1ccc(OCCCCn2cnc3ccccc32)c(C)c1	·	?	?	-98.4*
CCOc1ccc(NC(=O)CN2C(=O)CC(C)Sc3ccccc32)cc1 (centres undefined)	·	·	·	0.3
COC(=O)C1=C(C)N(c2ccc(OC)cc2)C(C)=C(C(=O)OC)C1c1ccc(OC)cc1	?	-22.1%	?	25.1
COc1cccc(-n2cc(C(=O)Oc3cccc(C(F)(F)F)c3)c3ccccc3c2=O)c1	·	·	·	-14.0
COCCCn1c(=O)/c(=C\c2ccccc2OC(F)F)s/c1=C(/C#N)C(=O)NC(C)C	-5.6%	11.8%	13.8%	7.7
Cc1cc(C)n(-c2ccc(C(=O)N3CCN(S(=O)(=O)c4ccc(C(C)C)cc4)CC3)cc2)n1	11.7µM*	?	?	9.4
COc1ccc(-c2nn(-c3ccccc3)cc2/C=N/Nc2cccc(C(=O)O)c2)cc1	16.8%	-32.5%	-8.9%	-61.0*
CCCCCc1cc(O)c2c(C)cc(=O)oc2c1	2.62µM*	11.2µM*	5.5%	-105.4*
COC(=O)c1cc2occc2n1CC(=O)Nc1ccc(C)cc1C	-12.0%	?	·	-62.6*
Cc1cc(Cl)ccc1NC(=O)CN1C(=O)C(=O)c2ccccc21	·	·	·	18.3
CCN1C(=O)[C@H]2[C@@H](c3ccc(SC4CCCCC4)cc3)N3CCCC[C@@]3(C(=O)OC)[C@H]2C1=O	?	19.3%	?	9.8
Cc1cc(N)n(-c2ccc(C(=O)O)cc2)n1	15.4%	-6.7%	?	-16.1
CCN(CC)Cc1c[nH]c2ccccc12	?	-7.8%	8.28µM*	63.2
COc1ccc(CNC(=O)CCC(=O)N2CC3CCCN3c3ccccc32)cc1 (centres undefined)	·	·	·	14.0
Cc1ccc(C(=O)N2CCN(c3ccc([N+](=O)[O-])c(NCc4ccco4)c3)CC2)cc1	?	?	4.65µM*	-36.9
O=S(=O)(c1cc(O)ccc1O)c1cccc2c(S(=O)(=O)c3cc(O)ccc3O)cccc12	10.4µM*	10µM*	13.1µM*	-21.7
O=C(NCc1cccc(Cl)c1)C1Cc2c(-c3cccc(F)c3)ccnc2O1 (centres undefined)	·	·	·	-23.6
C=CCc1ccc(OCC(O)CN2CCC(Cc3ccccc3)CC2)c(OC)c1 (centres undefined)	?	6.31µM*	?	30.0

Compound activity as filed in PubChem.
